The campaign covered roughly 400,000 compounds. About 2,100 (0.53%) were called active. Not shown: some 14% with an inconclusive outcome. This is one part of a sample in which actives are shown more often than they occur. No rule for the calls is given here.
What follows are compounds tested against Ataxin-2 (Homo sapiens) (UniProt Q99700) (assay: qHTS for Inhibitors of ATXN expression.).
Type: functional

Sequence of Ataxin-2 (Homo sapiens) (Q99700 whole entry): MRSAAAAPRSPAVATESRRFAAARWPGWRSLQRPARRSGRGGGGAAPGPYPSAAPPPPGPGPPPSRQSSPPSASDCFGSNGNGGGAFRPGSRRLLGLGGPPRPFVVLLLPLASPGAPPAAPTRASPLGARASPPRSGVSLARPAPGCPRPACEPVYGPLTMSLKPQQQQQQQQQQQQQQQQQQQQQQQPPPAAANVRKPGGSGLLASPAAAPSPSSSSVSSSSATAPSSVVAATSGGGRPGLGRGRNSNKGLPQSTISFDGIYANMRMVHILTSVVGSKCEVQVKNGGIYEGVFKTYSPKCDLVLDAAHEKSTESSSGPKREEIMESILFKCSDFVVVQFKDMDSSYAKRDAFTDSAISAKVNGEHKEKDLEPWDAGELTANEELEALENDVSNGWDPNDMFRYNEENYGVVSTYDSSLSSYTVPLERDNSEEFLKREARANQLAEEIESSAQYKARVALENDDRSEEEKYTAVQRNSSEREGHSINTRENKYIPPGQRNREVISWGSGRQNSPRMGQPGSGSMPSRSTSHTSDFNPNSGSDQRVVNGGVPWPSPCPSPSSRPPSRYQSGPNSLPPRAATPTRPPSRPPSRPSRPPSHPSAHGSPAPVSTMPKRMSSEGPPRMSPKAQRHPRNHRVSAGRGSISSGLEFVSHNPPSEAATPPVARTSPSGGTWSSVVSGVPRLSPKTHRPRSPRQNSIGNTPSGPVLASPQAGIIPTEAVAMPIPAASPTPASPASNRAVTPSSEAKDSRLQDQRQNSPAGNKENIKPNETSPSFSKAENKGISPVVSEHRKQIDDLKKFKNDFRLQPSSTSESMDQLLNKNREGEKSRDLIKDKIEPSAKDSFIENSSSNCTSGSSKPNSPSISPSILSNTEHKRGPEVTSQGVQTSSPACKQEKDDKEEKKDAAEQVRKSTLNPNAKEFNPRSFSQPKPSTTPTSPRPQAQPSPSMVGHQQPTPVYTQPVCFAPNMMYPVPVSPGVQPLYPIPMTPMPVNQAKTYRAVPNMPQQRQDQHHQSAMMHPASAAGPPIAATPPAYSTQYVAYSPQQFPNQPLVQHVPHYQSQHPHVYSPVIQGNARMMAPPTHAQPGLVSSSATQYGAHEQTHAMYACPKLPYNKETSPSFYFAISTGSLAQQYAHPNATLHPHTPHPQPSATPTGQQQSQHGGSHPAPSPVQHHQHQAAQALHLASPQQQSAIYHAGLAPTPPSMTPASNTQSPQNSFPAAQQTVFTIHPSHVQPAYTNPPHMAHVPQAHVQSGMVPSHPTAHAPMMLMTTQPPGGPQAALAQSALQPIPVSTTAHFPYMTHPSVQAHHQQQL

SMILES	Potency
CNc1ccc2c3c(cccc13)C(=O)N(C)C2=O	inactive
CC[n+]1c(/C=C/c2ccc(N(C)C)cc2)ccc2ccccc21	10 µM (active)
COc1ccc(Oc2ccc(/C=C/C(=O)c3ccc(O)cc3)cc2[N+](=O)[O-])cc1	28.2 µM (active)
CC(C)(C=O)C1=CC(=O)c2ccccc2C1=O	10 µM (active)
O=C(CCCCCn1c(=S)[nH]c2ccc(N3CCOCC3)cc2c1=O)NCc1ccc(Cl)cc1	inactive
Cc1ccc(Cn2cccc(-c3nc4ccccc4s3)c2=O)cc1	inactive
CN(C)c1ccc(N=Nc2ccc(S(=O)(=O)O)cc2)c2ccccc12	25.1 µM (active)
N#Cc1cccc(Cn2cc(C(F)(F)F)ccc2=O)c1	inactive
CC(=O)N(C1=C(Cl)C(=O)c2ccccc2C1=O)c1ccc(C(=O)O)cc1	inactive
C(=N\Nc1nc(-c2cccnc2)nc2ccccc12)/c1ccccc1	inactive
COc1cc(C2NC(=O)NC(c3ccccc3)=C2C(C)=O)cc([N+](=O)[O-])c1O (configuration not stated)	inactive
O=C(Nc1ccc(N2CCN(C(=O)c3ccco3)CC2)c(Cl)c1)c1cc2ccccc2o1	22.4 µM (active)
COc1ccc2c(c1)cc(C(=O)N/N=C/c1c(O)c(C(=O)O)cc3ccccc13)n2C	inactive
CCOC(=O)Cc1csc(NC(=O)COc2ccc3c(C)cc(=O)oc3c2)n1	inactive
CCN(C(=O)CSc1nnc(C2CC2)n1-c1ccccc1)C1CCS(=O)(=O)C1 (configuration not stated)	inactive
COC(=O)CCS(=O)(=O)c1nc(-c2ccccc2)cc(C(F)(F)F)n1	39.8 µM (active)
Cn1/c(=N/N=C/c2ccccn2)sc2ccccc21	inactive
COc1ccc(CNc2nc3ccccc3n2C(C)C)cc1	inactive
O=C(Nc1nc2n(n1)C(c1ccccc1)C=C(c1ccccc1)N2)c1ccccc1 (configuration not stated)	inactive
O=[N+]([O-])c1cccc(C2CC(c3ccccc3)=NN2c2ccccc2)c1 (configuration not stated)	inactive
COc1ccc(-n2c3nc4ccccc4nc3c3c(=N)oc(C)nc32)cc1	inactive
O=C(Cn1ncc(Cl)c(Cl)c1=O)N1CCN(S(=O)(=O)c2ccc3ccccc3c2)CC1	35.5 µM (active)
